# Compounds with a hit are over-represented: about 0.61% of the library has one in this group of screens.
# Mtb hypoxia rep: Mtb hypoxia fluorescent reporter inhibition; M. tuberculosis hypoxia-regulated fluorescent reporter, fluorescence; fluorescence inhibition, % (no concentration beside the values); 300,000 tested, 0.1% active; AID 1159583; in the data active means fluorescence inhibition mostly above about 23%, no sharp cut-off; inactive means mostly below about 17%
# ugtP null kill: compounds lethal to S. aureus RN4220 ugtP deletion mutant; OD600 growth, 16 h; growth inhibition, % (concentration not given with the values); 330,000 tested, 0.54% active; in the data active means growth inhibition above about 68%;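 further: plate controls were untreated wells for no effect and antibiotic for full effect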
# Mtb betalactam: beta-lactam sensitization of Mtb H37Rv; M. tuberculosis H37Rv growth with meropenem, percent inhibition; inhibition, % at 25 µM; 330,000 tested, 0.27% active; AID 434955; call rule not given here;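 further: growth measured after seven days incubation then overnight dye step; 0% = bacteria only wells and 100% = bacteria with antibiotic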
# RN4220 kill: S. aureus RN4220 growth inhibition | OD600, 16 h | inhibition, % (concentration not given with the values) | 330,000 tested, 0.33% active; in the data active means inhibition above about 85%;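 further: plate controls were untreated cells for no effect and reference antibiotic for full effect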
# * hit, by the source's call; . = no result shown.
SMILES,Mtb hypoxia rep,ugtP null kill,Mtb betalactam,RN4220 kill
O=C(NNc1ccccc1)c1ccccc1,6,3,.,2
CCCCCCCCCCCCCCCC[N+](C)(C)C,3,100*,62,100*
Cc1ccccc1C(=O)Nc1ccc(C(=O)NN=Cc2ccc(F)cc2)cc1,5,-6,.,-3
CCCc1ccc(Oc2c(-c3ccc(O)c(C)c3O)n[nH]c2C)cc1,5,97*,3,77
Cc1ccc(-c2nn(-c3ccccc3)cc2CO)cc1,12,-6,-1,-2
COc1cccc(C(=O)NC(=S)Nc2ccccc2N2CCCCC2)c1,-4,89*,49,-7
CC1(C)SC2C(NC(=O)COc3ccccc3)C(=O)N2C1C(=O)OCc1ccccc1 (configuration not stated),-4,100*,.,100*
Cc1ccc(-c2nnc(NC(=O)c3ccc([N+](=O)[O-])o3)o2)c(C)c1,.,92*,99,-3
CNCC(CC1CCCCC1)NCC(CC(C)C)NCCc1cccc(C(F)(F)F)c1 (configuration not stated),.,86,.,89*
Oc1cccc2ccc(/C=C/c3ccccc3Cl)nc12,11,91*,98,83
Cc1onc(-c2c(Cl)cccc2Cl)c1C(=O)N[C@@H]1C(=O)N2[C@@H]1SC(C)(C)[C@@H]2C(=O)O,-12,3,-3,2
CCCn1c(=O)c(C(=O)NNS(=O)(=O)c2ccc(NC(=O)OC)cc2)c(O)c2ccccc21,-1,97*,6,97*
CC(=O)N1CCN(c2ccc(NC(=O)c3ccc([N+](=O)[O-])o3)cc2Cl)CC1,.,100*,100,99*
CCOc1ccc(CN=C(N)N=C(N)N)cc1Cl,.,4,-6,1
CCCCCC(=O)NNC(=O)c1c(O)c2ccccc2n(CC)c1=O,5,-7,-6,24
CCN(CC)CCCNc1nc2cc(OC)c(OC)cc2c2nc(-c3ccccc3)nn12,72*,-8,100,18
OC(CNCCC1C=Nc2ccccc21)Cn1c2ccc(Cl)cc2c2cc(Cl)ccc21 (configuration not stated),-3,101*,100,100*
CC(=NNc1cccc(Cl)c1)c1ccncc1,1,53,.,-2
CCOc1ccc2oc(C(=O)OCC(=O)N3C(C)CCCC3C)c(C)c2c1 (configuration not stated),25*,4,41,6
CC(C)(C)OC(=O)NN=Cc1ccc([N+](=O)[O-])s1,4,15,.,4
Oc1ccc(N=Nc2c(O)ccc3ccccc23)cc1,11,98*,97,86*
N#Cc1ccc(CON=Cc2ccccc2)cc1,13,-3,.,7
CC1CN(C(C)CO)C(=O)c2cccc(NC(=O)Nc3ccccc3)c2OC1CN(C)S(=O)(=O)c1cccs1 (configuration not stated),5,16,.,8
COc1cc2c(cc1NC(=O)Nc1ccccc1)oc1ccccc12,9,84*,-7,31
O=C(CCc1ccc(O)cc1)c1c(O)cc(O)cc1OC1OC(CO)C(O)C(O)C1O (configuration not stated),2,-2,.,5
SMILES,Mtb hypoxia rep,ugtP null kill,Mtb betalactam,RN4220 kill
Cc1ccc(NC(=O)C(OC(=O)c2ccccc2Cl)c2ccccc2)cc1Cl (configuration not stated),-2,17,-1,-6
O=C(N/N=C/c1c(O)n(C2CCCCC2)c(=S)[nH]c1=O)c1ccccc1O,8,92*,2,77
O=C(CNC(=O)c1ccncc1)NN=Cc1ccc(Br)cc1,-10,-4,.,-3
COC(=O)C(Cc1ccccc1)NC(=O)Nc1ccc(S(N)(=O)=O)cc1 (configuration not stated),10,4,.,4
O=C(Nc1nnc(SCc2ccc(F)cc2)s1)c1ccccn1,6,99*,.,98*
COC(=O)[C@@]1(Cc2ccc(F)cc2)C2c3cc(C(=O)N(C)C)n(CCSCCO)c3CC2CN1C(=O)c1ccccc1 (some centres not stated),-10,-1,.,3
O=C(/C=C/c1ccco1)NCC(=O)NN=Cc1ccccc1[N+](=O)[O-],-13,2,.,0
Cc1ccc(-n2c(Cl)c(Cl)nc(Cl)c2=O)cc1,1,100*,100,100*
CS(=O)(=O)Nc1ccccc1C(=O)OCC(=O)N1CCC(c2ccccc2)=N1,33*,5,-3,4
O=C(CCCOc1ccc(Cl)cc1Cl)Nc1ccccc1C(=O)O,34*,23,11,25
O=c1oc2cc(Cl)ccc2n1CSc1nc2ccccc2s1,.,86,8,85*

# Source: PubChem (several laboratories)
